# Laboratory results taken from PubChem BioAssay (EPA / NIEHS).
# Results filed as inconclusive are left out. Active and inactive are the calls of the source. The calls were made as follows: active = hit-call score of the fitted dose curve at least 0.9, where 1 is the maximum; inconclusive = response in the unintended direction; inactive = score below 0.9.
# Target: rat Opioid Receptor, Non-selective Sodium (Na+) Binding, Oprm1 (gene 25601) (UniProt P33535)
# Assay: NVS_GPCR_rOpiate_NonSelectiveNa: NovaScreen (NVS) G Protein-Coupled Receptor Assay for rat Opioid Receptor, Non-selective Sodium (Na+) Binding (AID 2283311)
# Description: NVS_GPCR_rOpiate_NonSelectiveNa is a biochemical, single-readout assay that uses extracted gene-proteins from Rat forebrain membranes in a tissue-based cell-free assay. Measurements were taken 1.5 hours after chemical dosing in a 48-well plate.NVS_GPCR_rOpiate_NonSelectiveNa is one of one assay component(s) measured or calculated from the NVS_GPCR_rOpiate_NonSelectiveNa assay. It is designed to make measurements of radioligand binding, a form of binding reporter, as detected with scintillation counting signals by Filter-based radiodetection technology.Data from the assay component NVS_GPCR_rOpiate_NonSelectiveNa was analyzed into 1 assay endpoint. This assay endpoint, NVS_GPCR_rOpiate_NonSelectiveNa, was analyzed in the positive analysis fitting direction relative to DMSO as the negative control and baseline of activity. Using a type of binding reporter, loss-of-signal activity can be used to understand changes in the binding as they relate to the gene Oprm1. Furthermore, this assay endpoint can be referred to as a primary readout, because the performed assay has only produced 1 assay endpoint. To generalize the intended target to other relatable targets, this assay endpoint is annotated to the gpcr intended target family, where the subfamily is rhodopsin-like receptor.
# Binding assays used specific radioligands (tritiated, iodinated) with non-radioactive competitive displacement ligands in agonist or antagonist protocols (as indicated) and various reference compounds and inhibitors to titrate specific binding to receptors and transporters. Most enzyme assays (CYPs, kinases, phosphatases, proteases, HDACs) used recombinant protein and specific substrates (fluorescence mostly, some colorimetric and radioactive) and inhibitors, followed by a biochemical separation of substrate and product. All assays for the biochemical HTS were initially run in duplicate at a single concentration (10 uM for CYP450 assays and 25 uM for all others). Assay-chemical combinations meeting a pre-defined threshold (e.g., 30% inhibition and other criteria defined below) were then run in singleton concentration-response format with maximum concentration of 20 uM for CYPs and 50 uM for all others. Each assay was run with positive and negative controls, and concurrent controls on every plate. The follow-up (secondary) screen tested active chemical-pairs in concentration series, as well as a few additional assays not tested in the primary screen, some selected negative inactives, and several cases re-run in the concentration series for confirmatory purposes.
# rat Opioid Receptor, Non-selective Sodium (Na+) Binding, Oprm1 (gene 25601), sequence (P33535 whole entry, looked up): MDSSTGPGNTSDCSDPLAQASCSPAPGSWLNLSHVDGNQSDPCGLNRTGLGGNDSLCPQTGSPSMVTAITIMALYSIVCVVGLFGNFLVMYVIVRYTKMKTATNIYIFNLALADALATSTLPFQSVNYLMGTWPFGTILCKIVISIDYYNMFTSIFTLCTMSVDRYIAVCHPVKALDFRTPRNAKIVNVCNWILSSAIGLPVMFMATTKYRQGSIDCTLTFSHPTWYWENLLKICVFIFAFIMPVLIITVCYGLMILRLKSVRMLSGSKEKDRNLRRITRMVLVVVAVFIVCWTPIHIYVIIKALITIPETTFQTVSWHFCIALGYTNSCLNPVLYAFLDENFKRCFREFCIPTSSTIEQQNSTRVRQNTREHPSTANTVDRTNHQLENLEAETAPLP
SMILES,outcome,AC50
C[C@]12CC[C@@H]3c4ccc(O)cc4CC[C@H]3[C@@H]1CC[C@H]2O,inactive,–
CN(C)c1ccc(C(=C2C=CC(=[N+](C)C)C=C2)c2ccc(N(C)C)cc2)cc1,–,9.72 µM (active)
CN(C)C(=O)C1(N2CCCCC2)CCN(CC[C@@]2(c3ccc(Cl)c(Cl)c3)CN(C(=O)c3ccccc3)CCO2)CC1,–,3.48 µM (active)
CCN(Cc1cccnc1)C(=O)c1cccc(Cl)c1[C@]1(C)C(=O)N(Cc2ccc(OC)cc2OC)c2ccc(Cl)cc21,–,13.9 µM (active)
C[C@]12CC[C@@H]3c4ccc(O)cc4CC[C@H]3[C@@H]1CCC2=O,–,13.9 µM (active)
O=c1c(-c2ccc(O)cc2)coc2cc(O)cc(O)c12,inactive,–
CN(C[C@@H](CC[N+]12CCC(C3CCCCC3)(CC1)CC2)c1ccc(Cl)c(Cl)c1)C(=O)c1cc(C(F)(F)F)cc(C(F)(F)F)c1,–,12.5 µM (active)
CC(C)(c1cc(Br)c(O)c(Br)c1)c1cc(Br)c(O)c(Br)c1,inactive,–
CCCCOC(=O)c1ccc(O)cc1,–,25 µM (active)
CC(O)CC(C)(C)O (stereo not drawn),inactive,–
COc1ccc2cc(S(=O)(=O)N[C@H](CC(=O)N[C@H](Cc3ccc(CN4[C@H](C)CCC[C@@H]4C)cc3)C(=O)N(C)C(C)C)c3ccc4c(c3)OCO4)ccc2c1,–,4.72 µM (active)
NCc1cccc(C2CCN(C(=O)c3ccc(C#Cc4ccccc4F)o3)CC2)c1,–,11.2 µM (active)
Cc1occc1C(=O)Nc1ccc(C(=O)N2CCC(F)(F)/C(=C\C(=O)N3CCC(N4CCCCC4)CC3)c3ccccc32)cc1,–,5.68 µM (active)
CCN(CC)C(=O)c1cc(S(=O)(=O)Cc2ccccc2)c(N2CCC(c3ccccc3)CC2)cc1N(CC)CCN(C)C,inactive,–
Clc1ccccc1C(c1ccccc1)(c1ccccc1)n1ccnc1,inactive,–
Cc1cc(F)ccc1-c1cc(N2CC[C@@H](O)[C@H]2CO)ncc1N(C)C(=O)C(C)(C)c1cc(C(F)(F)F)cc(C(F)(F)F)c1,inactive,–
COc1cccc([C@H](O)C2CCN(CCc3ccc(F)cc3)CC2)c1OC,–,15.7 µM (active)
COc1cc(C(=O)NC2CCN(C)CC2)ccc1Nc1ncc2c(n1)N(C1CCCC1)CC(F)(F)C(=O)N2C,inactive,–
